# Out of some 44,000 compounds screened, fewer than 10 were called active. Inconclusive results (about 2%) are left out. Only a sample is shown. Values without a mark were called inactive. The call rests on the fitted dose curve; in most records, active means well fitted curve in the direction sought with a large enough effect; inconclusive means small, poorly fitted or top-dose-only effect, or another doubt; inactive means no such curve, though single readings can be large or run the other way.
# Target: Galactokinase (Homo sapiens) (UniProt P51570)
# Assay: qHTS Assay for Inhibitors of Human Galactokinase (GALK): NCGC Sytravon Library Screen;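 further: plate controls were full GALK reaction for no effect and reaction lacking GALK for full effect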
# Settings: recombinant GALK, Kinase-Glo ATP luminescence, 1 h; series mostly up to 57.5 µM; activity, negative = inhibition: at the top concentration
# Excerpt: Inherited deficiency of galactose-1-phosphate uridyltransferase (GALT) can result in a potentially lethal disorder called Classic Galactosemia (OMIM 230400). Several lines of evidence indicate that an elevated level of galactose-1-phosphate (gal-1-p), the product of galactokinase (GALK), is a major, if not sole, pathogenic mechanism in patients with classic galactosemia. Therefore, finding inhibitors of GALK is a potential novel therapy for this inherent metabolic disease and is the long term goal of this project. This screen is run against the NCGC Sytravon compound library collection. GALK (provided by Kent Lai) was assayed using ATP and D-(+)-Galactose (Sigma-Aldrich cat# G0750) as substrates. Promega Kinase-Glo Plus technology was used to detect kinase activity. Reactions with and without GALK were used as negative and positive controls together with Protein Tyrosine Phosphatase CD45 inhibitor (EMD Bioscience cat# 540215) which is shown to inhibit GALK activity. Decrease in activity corresponds to inhibition of the enzyme is the desired outcome for this assay. NIH Molecular Libraries Probe Production Network [MLPCN] NIH Chemical Genomics Center [NCGC] Grant: R03 MH085689-01 PI Name: Kent Lai Ph.D., University of Utah
# NCGC Assay Protocol Summary: Three uL/well of ATP-buffer solution (35 uM ATP, 20mM HEPES pH8.0, 5 mM MgCl2, 60 mM NaCl, 1 mM DTT, 0.01% BSA final concentration) was dispensed into 1536-well, assay plates (Greiner, solid white medium-binding plates) with Aurora Discovery BioRAPTR Flying Reagent Dispenser (FRD; Beckton-Dickenson). Compound solution (23 nL) was transferred to the assay plate using the Kalypsys 1536-pin tool. One uL/well GALK-galactose solution (5 nM GALK, 100 uM galactose, 20 mM HEPES pH8.0, 5 mM MgCl2, 60 mM NaCl, 1 mM DTT, 0.01% BSA final concentration) was then added using the FRD yielding a total kinase reaction volume of 4 uL/ well. After 1 hour of room temperature incubation, 4 uL Kinase-Glo Plus reagent was added for a final assay volume of 8 uL/ well. Luminescence was detected with the ViewLux plate reader (Perkin Elmer, Waltham, MA) after 10 min incubation using a 1 sec exposure time and 2x binning.
# Galactokinase (Homo sapiens), sequence (P51570 whole entry, looked up): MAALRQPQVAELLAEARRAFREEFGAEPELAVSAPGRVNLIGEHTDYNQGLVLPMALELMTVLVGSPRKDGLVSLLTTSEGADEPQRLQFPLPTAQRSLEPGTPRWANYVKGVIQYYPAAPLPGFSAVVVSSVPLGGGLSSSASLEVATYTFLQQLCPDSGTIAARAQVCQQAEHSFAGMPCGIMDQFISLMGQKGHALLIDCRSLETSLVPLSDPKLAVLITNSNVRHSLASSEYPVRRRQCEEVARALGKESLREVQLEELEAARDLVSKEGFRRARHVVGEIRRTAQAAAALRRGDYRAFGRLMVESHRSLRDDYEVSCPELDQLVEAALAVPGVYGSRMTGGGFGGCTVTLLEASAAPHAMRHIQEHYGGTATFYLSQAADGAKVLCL
row,Structure (SMILES),"activity, negative = inhibition [%]"
1,O=S(=O)(NCC(c1ccco1)N1CCOCC1)c1cc(F)ccc1F (stereo not drawn),-5.26
2,COc1ccc(-c2nc(C)c(CCNC(=O)c3ccc(C(F)(F)F)cc3)s2)cc1OC,-7.93
3,CCOC(=O)c1cccc(NC(=O)C(Cc2ccccc2)NS(=O)(=O)c2cccc3nsnc23)c1 (stereo not drawn),7.9
4,Cc1ccccc1Nc1nn2c(=O)c3ccc(C(=O)NCCc4ccc(Cl)cc4)cc3nc2s1,0.366
5,CCOc1ccc(C(=O)N2CCN(CCc3ccccn3)CC2)cc1,0.691
6,COc1ccccc1CNCc1ccc(C(=O)O)s1,-3.41
7,COc1ccccc1CNC(=O)c1ccccc1NC(=O)c1nsc2ccccc12,-9.67
8,Cc1sc2ncn(CC(=O)N3CCN(c4ccc(F)cc4)CC3)c(=O)c2c1S(=O)(=O)N1CCN(c2ncccn2)CC1,0.246
9,COc1ccc(OC)c(NC(=O)/C=C/c2ccc(C)o2)c1,2.78
10,Cc1ccc(CNC(=O)CCC(=O)N2Cc3ccccc3Oc3ncccc32)cc1,-0.764
11,Cc1nn(CC(=O)NCCc2ccccc2)c(=O)c2c1sc1ccccc12,-10.7
12,COc1ccc(OC)c(NC(=O)CN2CCCN(Cc3cc(C)ccc3C)S2(=O)=O)c1,1.05
13,O=C(NCCCN1CCN(c2cccc(Cl)c2)CC1)c1nnc(Cc2ccc(F)cc2Cl)o1,0.501
14,CC1=C(c2ccc(C)c(C)c2)S(=O)(=O)NC1=NCc1ccccc1Cl,3.69
15,COc1ccc(S(=O)(=O)NCCc2cc3ccc(C)c(C)c3[nH]c2=O)cc1,1.2
16,CCc1cccc(C)c1Nc1c(-c2ccc(N(C)C)cc2)nc2ncccn12,1.49
17,COc1ccc(NC(=O)Cn2c(=O)n(Cc3ccc(C(=O)NCc4ccccc4Cl)cc3)c(=O)c3ccccc32)cc1,1.58
18,CCC(=O)Nc1ccc2nc(SCC(=O)N3CCc4ccccc43)sc2c1,1.4
19,Cc1ccc(-n2c3nc(=O)[nH]c(=O)c-3cc3c(Cl)cccc32)cc1,-0.166
20,Cc1ccc(SCC(=O)Nc2ccc3oc(-c4ccccc4C)nc3c2)cc1,-12.2
21,COc1ccc(NC(=O)CSc2nc3ccccc3n2CC(=O)N2CCCCC2C)cc1 (stereo not drawn),-1.23
22,CCOc1ccc(CCNC(=O)CSc2cc(=O)n(C)c3ccc(Cl)cc23)cc1OCC,0.0807
23,O=C(Cn1c(=O)n(Cc2ccccc2)c(=O)c2sc3ccccc3c21)Nc1ccccc1F,5.92
24,Cc1cccc2c(=O)cc(CSc3ccccc3NC(=O)C(C)C)[nH]c12,-0.731

row,Structure (SMILES),"activity, negative = inhibition [%]"
1,COc1cc(OC)c(OC)cc1/C=C/c1nc2cc3ccccc3cc2c(=O)n1-c1ccc(F)c(Cl)c1,-0.852
2,Cc1ccc(C(=O)Nc2nc(-c3ccccc3)ns2)cc1,0.054
3,Cc1ccc(C)c(Cn2c(=O)n(CCC(=O)NCc3ccc4c(c3)OCO4)c(=O)c3sccc32)c1,-5.4
4,Cc1ccc(CNS(=O)(=O)c2ccc(C(=O)N(C)C)s2)cc1,2.1
5,O=C(NCc1ccc2c(c1)CCN2C(=O)c1ccccc1)Nc1cc(F)ccc1F,-8.63
6,CN(C(=O)CSc1nc2ccccc2n1Cc1ccccc1C#N)c1ccccc1,-3.63
7,CCCn1c2ccccc2c2cnn(CC(=O)NCC3CCN(Cc4ccc(C)cc4)CC3)c(=O)c21,0.1
8,COc1ccc(-c2noc(CSc3nnc(-c4ccccc4)n3-c3ccc(F)cc3)n2)c(OC)c1,3.13
9,Cc1nnc(NC(=O)CSc2nc3c([nH]c4ccccc43)c(=O)n2-c2cccc(Cl)c2)s1,-7.52
10,CCOc1ccc(CCNC(=O)c2cc3c(=O)n(C)c4ccccc4c3n2C)cc1,1.83
11,O=C(CSc1nc2c(c(=O)[nH]1)CN(Cc1ccc(F)cc1)CC2)Nc1ccccc1Cl,3.32
12,O=C(Cc1ccc(Cl)cc1)NCC(c1cccs1)S(=O)(=O)c1ccc(Cl)cc1 (stereo not drawn),0.239
13,O=C(Nc1ccc(Br)cc1)c1ccc(Br)c(S(=O)(=O)NCc2ccccc2)c1,0.305
14,Cc1ccc(-c2cn3c(n2)sc2cc(C(=O)NCc4cccs4)ccc23)c(C)c1,4.3
15,CCc1ccccc1NC(=O)c1ccc(F)c(S(=O)(=O)NC2CCCCCC2)c1,1.07
16,CCc1cccc(NC(=O)CSc2nccn2C)c1,-2.55
17,COc1ccc(CCNc2ncnc3c2cnn3-c2ccc(C)cc2)cc1,0.59
18,Cc1cccc(-c2nc(SCc3ccc(Br)cc3)n3[nH]c(=O)cc3n2)c1,4.56
19,CC(CCCc1ccccc1)NC(=O)c1nn(-c2ccc(Cl)cc2)nc1CO (stereo not drawn),2.68
20,COc1ccc(CNc2nc(-c3ccc(Cl)cc3)cc(C(F)(F)F)n2)cc1,-1.42
21,CCn1cc(CCC(=O)NCc2ccc(F)cc2)c2ccccc21,3.15
22,CCN(c1ccc(Cl)cc1)S(=O)(=O)c1nnc(NC(=O)c2ccco2)s1,1.43
23,CCc1nn(CC(=O)Nc2cccc(C)c2C)c(=O)c2cc3sccc3n12,-10.4
24,Cc1c(Cl)cccc1NC(=O)C1CCCN(C(=O)c2cnn(-c3ccccc3)c2-n2cccc2)C1 (stereo not drawn),5.36

# — PubChem BioAssay AID1347072 (National Center for Advancing Translational Sciences (NCATS), 2019)
